Values joined by “and” are separate entries in the source; they are usually repeats but may differ in a detail not shown here. Equal values may be shown once. Records with an inconclusive call do not appear. Some compounds were tested as several samples or in several runs, with calls that do not always agree. Active and inactive are the calls of the source. Rule for the calls: active = hit-call score of the fitted dose curve at least 0.9, where 1 is the maximum; inconclusive = response in the unintended direction; inactive = score below 0.9.

A short description of the assay: Tanguay_ZF_120hpf_PE_legacy: (Legacy) Oregon State University Tanguay Lab 120 Hour Post-fertilization zebrafish Assay for Pericardial Edema (AID 2283640).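 For AC50: potency for increased incidence of pericardial edema versus DMSO baseline.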 How it is done:
Tanguay_ZF_120hpf_legacy is a whole embryo, multiplexed endpoint assay using zebrafish larvae exposed for 120 hours post fertilization on a 96-well plate.Tanguay_ZF_120hpf_PE_legacy is one of one assay component(s) measured or calculated from the Tanguay_ZF_120hpf_legacy assay. It is designed to make measurements of zebrafish development as detected with brightfield microscopy of developing zebrafish embryos.Data from the assay component Tanguay_ZF_120hpf_PE_legacy was analyzed into 1 assay endpoints. This assay endpoint, Tanguay_ZF_120hpf_PE_legacy, was analyzed in the positive analysis fitting direction relative to DMSO as the negative control and baseline of activity. Using a type of morphology reporter, gain-of-signal activity can be used to understand changes in developmentals as they relate to the whole embryo. To generalize the intended target to other relatable targets, this assay endpoint is annotated to the zebrafish development intended target family, where the subfamily is embryonic morphogenesis.
Zebrafish husbandry: Tropical 5D wild-type adult zebrafish were housed in at an approximate density of 1000 per 100 gallon tank at the Sinnhuber Aquatic Research Laboratory, Oregon State University, Corvallis, OR. Each tank was kept at standard laboratory conditions of 28C on a 14-h light/10-h dark photoperiod in fish water consisting of reverse osmosis water supplemented with a commercially available salt (Instant Ocean). Spawning funnels were placed into the tanks the night prior, and embryos were collected and staged. […] Ten microliters of each row of dilution plate 2 was added to 2 exposure plates. The final DMSO concentration used was 0.64% (vol/vol). Thirty-two embryos were also exposed to 5uM trimethyltin chloride (positive control). Plates were sealed to prevent evaporation and foil covered to reduce light exposure and kept in a 28C incubator. Embryos were statically exposed until 120 hpf. At 24 hpf, embryos were assessed for photomotor response using a custom photomotor response analysis tool (PRAT) and for developmental toxicity endpoints (MO24: mortality at 24 hpf, DP: developmental progression, SM: spontaneous movement, and NC: notochord distortion). At 120 hpf, locomotor activity was measured using Viewpoint Zebralab and assessed for 18 endpoints. Zebrafish acquisition and analysis program (ZAAP), a custom program designed to inventory, acquire, and manage zebrafish data, was used to collect developmental endpoints as either present or absent (i.e., binary responses were recorded). If mortality occurred for an embryo (at either 24 or 120 hpf), the non-mortality endpoints were not measured.
For `CC(C)(C)C(O)/C(=C\c1ccc(Cl)cc1Cl)n1cncn1` (stereo not given), the AC50 – broadly, the concentration giving half of the maximal activity seen – was 42.4 µM (active). On the same count and under the same terms, then `CC(C)(C)C(O)C(Oc1ccc(Cl)cc1)n1cncn1` (stereo not given), with 47.5 µM (active) and 32.6 µM (active) and 43.3 µM (active); and `O=C(O)CCCOc1ccc(Cl)cc1Cl`, with 24.2 µM (active).

As for `O=S(=O)(O)C(F)(F)C(F)(F)C(F)(F)C(F)(F)C(F)(F)C(F)(F)C(F)(F)C(F)(F)F`, the result was inactive; the AC50 was 14.5 µM (active) and 36.8 µM (active). In the case of `O=[N+]([O-])/N=C1\NCCN1Cc1ccc(Cl)nc1`, the molecule was classed as inactive. Same read-out and setting: next, `N#CN`: “inactive”.

For `CC(C)OC(=O)Nc1cccc(Cl)c1`, the half-maximal activity concentration (AC50) is 37.7 µM (active). As to `COP(=O)(OC)OC=C(Cl)Cl`, the result was inactive. The same measure, in the same setting: next, `CNC(=O)/C=C(\C)OP(=O)(OC)OC`: “inactive”; `O=C(NC(=O)c1c(F)cccc1F)Nc1ccc(OC(F)(F)C(F)OC(F)(F)F)c(Cl)c1` (stereo not given): “inactive”. `OCCOc1ccccc1`: the molecule was called inactive. The same measure, in the same setting: then `CCOCN(C(=O)CCl)c1c(C)cccc1CC`, with “inactive”; and `C[C@H]1[C@H](c2ccc(Cl)cc2)SC(=O)N1C(=O)NC1CCCCC1`, with “inactive”; and `CC(C)N(C(=O)COc1nnc(C(F)(F)F)s1)c1ccc(F)cc1`, with “inactive”.

Regarding `CCC(C)Nc1c([N+](=O)[O-])cc(C(C)(C)C)cc1[N+](=O)[O-]` (stereo not given), the result was inactive. The same measure, in the same setting: then `CC1(C)C(C=C(Cl)Cl)C1C(=O)OC(C#N)c1ccc(F)c(Oc2ccccc2)c1` (stereo not given), with “inactive”; and `CCOC1Oc2ccc(OS(C)(=O)=O)cc2C1(C)C` (stereo not given), with “inactive”. Still for that read-out and setting: next, `Oc1cc(Cl)ccc1Oc1ccc(Cl)cc1Cl`: “inactive”; `O=S1OCC2C(CO1)C1(Cl)C(Cl)=C(Cl)C2(Cl)C1(Cl)Cl` (stereo not given): “inactive”; `CCN(CC)C(=O)SCc1ccc(Cl)cc1`: “inactive”. For `COP(=S)(OC)Oc1ccc([N+](=O)[O-])cc1`, the result was inactive.

For the molecule `CNC(=O)Oc1cccc(N=CN(C)C)c1`, the result was inactive.

Regarding `O=C(O)C(F)(F)C(F)(F)C(F)(F)C(F)(F)C(F)(F)C(F)(F)C(F)(F)F`, the call was inactive.

For `CCCN(CCOc1c(Cl)cc(Cl)cc1Cl)C(=O)n1ccnc1`, the result was inactive. Turning to `CC[C@H](C)[C@H]1O[C@]2(C=C[C@@H]1C)C[C@@H]1C[C@@H](C/C=C(\C)[C@@H](O[C@H]3C[C@H](OC)[C@@H](O[C@H]4C[C@H](OC)[C@@H](O)[C@H](C)O4)[C@H](C)O3)[C@@H](C)/C=C/C=C3\CO[C@@H]4[C@H](O)C(C)=C[C@@H](C(=O)O1)[C@]34O)O2` (tested in a mixture with another compound), the AC50 is 0.808 µM (active). On the same count and under the same terms, next, `CN1CSC(=S)N(C)C1`: 35 µM (active).

In the case of `CNC(=O)CSP(=S)(OC)OC`, the molecule was called inactive. Same read-out and setting: next, `O=[N+]([O-])c1c(Cl)c(Cl)c(Cl)c(Cl)c1Cl`: “inactive”; `O=C(Nc1ccccc1)Nc1cnns1`: “inactive”; `CCC(C)(C)C(=O)OC1=C(c2ccc(Cl)cc2Cl)C(=O)OC12CCCCC2`: “inactive”. On the same count and under the same terms, next, `ClC1C(Cl)C(Cl)C(Cl)C(Cl)C1Cl` (stereo not given): “inactive”; `Oc1ccc(Cl)cc1Cc1ccccc1`: “inactive”; `O=C(O)COc1ccc(Cl)cc1Cl`: “inactive”.

In the case of `CNC(=O)Oc1ccccc1OC(C)C`, the molecule was classed as inactive. As to `CCC(C)(NC(=O)c1cc(Cl)c(C)c(Cl)c1)C(=O)CCl` (stereo not given), the molecule was classed as inactive. On the same count and under the same terms, then `Cc1[nH]c(=O)n(C(C)(C)C)c(=O)c1Cl`, with “inactive”; and `N#Cc1c(Cl)c(Cl)c(Cl)c(C#N)c1Cl`, with “inactive”; and `COc1nn(CSP(=S)(OC)OC)c(=O)s1`, with “inactive”. Regarding `C#CCN1C(=O)COc2cc(F)c(N3C(=O)C4=C(CCCC4)C3=O)cc21`, the molecule was called inactive.

Values taken from PubChem BioAssay (EPA / NIEHS).
